Measured values reported in PMC11062922 (Nature Chemical Biology, 2023).
Where two headings read alike, the source gives them in different places.

Legend:
Set-up in all cases: species or system human, MV4-11 + K-562 + COLO205 + SK-N-BE2 + OVCAR-8
[1] = tested on: ADCK3; details: read-out: apparent Kd, compound concentrations: 100 nM and 1000 nM (sheet 'Samples'), n = 1
[2] = tested on: PI4KA; details: read-out: apparent Kd; compound concentrations: 100 nM and 1000 nM (sheet 'Samples'), CATDS: 8.9803456150084393E-2; n = 1
[3] = tested on: PIK3CA; details: read-out: apparent Kd; compound concentrations: 100 nM and 1000 nM (sheet 'Samples'), CATDS: 0.36477997446567001; n = 1
[4] = tested on: PIK3CB; details: read-out: apparent Kd, compound concentrations: 100 nM and 1000 nM (sheet 'Samples'), n = 1
[5] = tested on: PIK3CD; details: read-out: apparent Kd, compound concentrations: 100 nM and 1000 nM (sheet 'Samples'), n = 1
[6] = tested on: PIK3CG; details: read-out: apparent Kd; compound concentrations: 100 nM and 1000 nM (sheet 'Samples'), CATDS: 0.133003472389642; n = 1
[7] = tested on: PRKDC; details: read-out: apparent Kd; compound concentrations: 100 nM and 1000 nM (sheet 'Samples'), CATDS: 9.9642367307020793E-2; n = 1
[8] = tested on: SRRT; details: read-out: apparent Kd; compound concentrations: 100 nM and 1000 nM (sheet 'Samples'), CATDS: 7.4591136223679494E-2; n = 1
[9] = tested on: TOP2B; details: read-out: apparent Kd; compound concentrations: 100 nM and 1000 nM (sheet 'Samples'), CATDS: 7.4747311850649895E-2; n = 1
[10] = tested on: AKT2; details: read-out: apparent Kd; compound concentrations: 100 nM and 1000 nM (sheet 'Samples'), CATDS: 6.9315360856789104E-2; n = 1
[11] = tested on: ATM; details: read-out: apparent Kd, compound concentrations: 100 nM and 1000 nM (sheet 'Samples'), n = 1
[12] = tested on: CAMK4; details: read-out: apparent Kd; compound concentrations: 100 nM and 1000 nM (sheet 'Samples'), CATDS: 7.7064865846565897E-2; n = 1
[13] = tested on: CDK6; details: read-out: apparent Kd; compound concentrations: 100 nM and 1000 nM (sheet 'Samples'), CATDS: 7.4930063387868798E-2; n = 1
[14] = tested on: CDKL5; details: read-out: apparent Kd, compound concentrations: 100 nM and 1000 nM (sheet 'Samples'), n = 1
[15] = tested on: CSNK1E; details: read-out: apparent Kd; compound concentrations: 100 nM and 1000 nM (sheet 'Samples'), CATDS: 6.4509222244259798E-2; n = 1
[16] = tested on: CSNK2A1;CSNK2A3; details: read-out: apparent Kd; compound concentrations: 100 nM and 1000 nM (sheet 'Samples'), CATDS: 6.2096943354302901E-2; n = 1
[17] = tested on: MAP2K1; details: read-out: apparent Kd; compound concentrations: 100 nM and 1000 nM (sheet 'Samples'), CATDS: 6.2459835665012599E-2; n = 1
[18] = tested on: MAP2K2; details: read-out: apparent Kd; compound concentrations: 100 nM and 1000 nM (sheet 'Samples'), CATDS: 6.9306858675437497E-2; n = 1
[19] = tested on: NNT; details: read-out: apparent Kd; compound concentrations: 100 nM and 1000 nM (sheet 'Samples'), CATDS: 7.4633464586539203E-2; n = 1
[20] = tested on: NQO1; details: read-out: apparent Kd; compound concentrations: 100 nM and 1000 nM (sheet 'Samples'), CATDS: 8.3466895844620997E-2; n = 1
[21] = tested on: RIOK2; details: read-out: apparent Kd; compound concentrations: 100 nM and 1000 nM (sheet 'Samples'), CATDS: 6.3640535742752496E-2; n = 1
[22] = tested on: ARAF; details: read-out: apparent Kd; compound concentrations: 100 nM and 1000 nM (sheet 'Samples'), CATDS: 0.31382782577056201; n = 1
[23] = tested on: ADCK1; details: read-out: apparent Kd; compound concentrations: 100 nM and 1000 nM (sheet 'Samples'), CATDS: 8.5431360664487602E-2; n = 1
[24] = tested on: CDC42BPG; details: read-out: apparent Kd; compound concentrations: 100 nM and 1000 nM (sheet 'Samples'), CATDS: 7.3873319351317801E-2; n = 1
[25] = tested on: CLK1; details: read-out: apparent Kd; compound concentrations: 100 nM and 1000 nM (sheet 'Samples'), CATDS: 0.10181470937503199; n = 1
[26] = tested on: CLK2; details: read-out: apparent Kd; compound concentrations: 100 nM and 1000 nM (sheet 'Samples'), CATDS: 0.42234286586488101; n = 1
[27] = tested on: CLK4; details: read-out: apparent Kd; compound concentrations: 100 nM and 1000 nM (sheet 'Samples'), CATDS: 0.12045713212899201; n = 1
[28] = tested on: PRKAG2; details: read-out: apparent Kd; compound concentrations: 100 nM and 1000 nM (sheet 'Samples'), CATDS: 7.6138264702913502E-2; n = 1

Q: Which potency estimated from few doses ([1]; CATDS: 7.8381532556713998E-2) does the source give for `Nc1ncc(-c2ccc3nccc(-c4ccncc4)c3c2)cc1S(=O)(=O)N1CCOCC1` [GSK1627798A] here?
A: Its potency estimated from few doses is 1520 nM.

Q: What about the potency estimated from few doses [2] of the same compound?
A: The potency estimated from few doses was 893 nM.

Q: And the potency estimated from few doses [3]?
A: Its potency estimated from few doses is 11.1 nM.

Q: What about the potency estimated from few doses ([4]; CATDS: 0.118363122139114) of the same compound?
A: The potency estimated from few doses was 366 nM.

Q: And the potency estimated from few doses ([5]; CATDS: 0.63403927390637105)?
A: The potency estimated from few doses was 3.67 nM.

Q: What about the potency estimated from few doses [6] of the same compound?
A: Its potency estimated from few doses is 258 nM.

Q: What about the potency estimated from few doses [7] of the same compound?
A: Its potency estimated from few doses is 627 nM.

Q: What about the potency estimated from few doses [8] of the same compound?
A: The potency estimated from few doses was 1900 nM.

Q: What about the potency estimated from few doses [9] of the same compound?
A: Its potency estimated from few doses is 1880 nM.

Q: Which potency estimated from few doses ([1]; CATDS: 9.8029447870553399E-2) does the source give for `Cc1nc(-c2ccccc2)n2nc(NCCCN3CCOCC3)ncc12` [GW874091X] here?
A: The potency estimated from few doses was 915 nM.

Q: What about the potency estimated from few doses [10] of the same compound?
A: Its potency estimated from few doses is 1850 nM.

Q: And the potency estimated from few doses ([11]; CATDS: 0.21297510466852801)?
A: The potency estimated from few doses was 287 nM.

Q: What about the potency estimated from few doses [12] of the same compound?
A: Its potency estimated from few doses is 1460 nM.

Q: What about the potency estimated from few doses [13] of the same compound?
A: The potency estimated from few doses was 1550 nM.

Q: And the potency estimated from few doses ([14]; CATDS: 9.7869696626463096E-2)?
A: Its potency estimated from few doses is 917 nM.

Q: And the potency estimated from few doses [15]?
A: Its potency estimated from few doses is 2210 nM.

Q: And the potency estimated from few doses [16]?
A: The potency estimated from few doses was 2450 nM.

Q: And the potency estimated from few doses [17]?
A: The potency estimated from few doses was 2410 nM.

Q: And the potency estimated from few doses [18]?
A: Its potency estimated from few doses is 1850 nM.

Q: What about the potency estimated from few doses [19] of the same compound?
A: The potency estimated from few doses was 1560 nM.

Q: And the potency estimated from few doses [20]?
A: Its potency estimated from few doses is 1240 nM.

Q: What about the potency estimated from few doses [21] of the same compound?
A: The potency estimated from few doses was 2290 nM.

Q: With `N#Cc1c(C(=O)c2ccccc2)cnn1-c1ccccc1` [RO1150868-000] as the compound, how does the potency estimated from few doses ([1]; CATDS: 0.41640381160796702) read?
A: The potency estimated from few doses was 510 nM.

Q: What about the potency estimated from few doses [22] of the same compound?
A: Its potency estimated from few doses is 875 nM.

Q: What about the potency estimated from few doses ([4]; CATDS: 0.29308113927572399) of the same compound?
A: Its potency estimated from few doses is 1020 nM.

Q: With `CCOc1ccc2c(-c3ccnc(Nc4cccc(C(F)(F)F)c4)n3)cnn2n1` [GW811761X] as the compound, how does the potency estimated from few doses [23] read?
A: Its potency estimated from few doses is 1140 nM.

Q: And the potency estimated from few doses ([11]; CATDS: 0.154535696206207)?
A: The potency estimated from few doses was 257 nM.

Q: And the potency estimated from few doses [24]?
A: Its potency estimated from few doses is 2020 nM.

Q: And the potency estimated from few doses ([14]; CATDS: 0.103192047261391)?
A: The potency estimated from few doses was 644 nM.

Q: And the potency estimated from few doses [25]?
A: Its potency estimated from few doses is 667 nM.

Q: And the potency estimated from few doses [26]?
A: The potency estimated from few doses was 49.8 nM.

Q: What about the potency estimated from few doses [27] of the same compound?
A: The potency estimated from few doses was 438 nM.

Q: What about the potency estimated from few doses ([5]; CATDS: 0.16747258598029099) of the same compound?
A: The potency estimated from few doses was 220 nM.

Q: What about the potency estimated from few doses [28] of the same compound?
A: Its potency estimated from few doses is 1760 nM.
